In the library only some 1.1% were active in any assay of this set; here they are far more common.
TrxR1 inh: rat TrxR1 inhibition | O89049 | actives 1% (n = 390,000) | AID 588453 | Potency, µM (top dose mostly 114 µM), for inactives: at the top dose activity change, negative = inhibition, usual class: inhibitors | recombinant rTrxR1, NADPH fluorescence consumption, selenite substrate; note: nearly all actives have a fitted effect of over 65% in size
Target sequence (O89049 whole entry, looked up): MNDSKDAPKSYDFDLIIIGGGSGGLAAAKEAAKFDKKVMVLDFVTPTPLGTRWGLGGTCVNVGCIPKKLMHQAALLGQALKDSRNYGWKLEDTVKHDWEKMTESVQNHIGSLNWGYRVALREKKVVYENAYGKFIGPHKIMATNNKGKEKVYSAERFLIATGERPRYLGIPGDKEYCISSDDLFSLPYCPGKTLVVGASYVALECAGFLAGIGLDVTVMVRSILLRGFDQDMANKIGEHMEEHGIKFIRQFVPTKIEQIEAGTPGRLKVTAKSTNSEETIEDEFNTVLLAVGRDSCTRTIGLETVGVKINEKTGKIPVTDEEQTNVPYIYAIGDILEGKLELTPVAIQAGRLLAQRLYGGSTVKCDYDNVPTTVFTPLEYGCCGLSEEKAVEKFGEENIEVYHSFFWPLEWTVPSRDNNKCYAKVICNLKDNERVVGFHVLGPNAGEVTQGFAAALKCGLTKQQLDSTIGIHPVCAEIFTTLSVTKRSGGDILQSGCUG
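Rat TrxR1 (90 nM in the dispensed reagent) was pre-reduced with 400 uM NADPH for 5 min at room temperature, then incubated with compound for 15 min. After 400 uM selenite was added, NADPH fluorescence (Ex 340/Em 450 nm) was followed for 8 min.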
IDH1 R132H inh: inhibitors of human mutant IDH1 R132H. Potency, µM (titrated, usually from 76.6 µM), for the others: top-dose activity change, negative = inhibition, usual class: inhibitors. IDH1-R132H enzyme, NADPH consumption, diaphorase/resazurin fluorescence. O75874. actives 0.093% (n = 390,000); note: nearly all actives have a fitted effect of over 65% in size
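IDH1-R132H (0.5 ug/mL dispensed) in pH 7.5 Tris buffer was preincubated 30 min with compound, then given a substrate mix of 0.016 mM NADPH and 2 mM alpha-KG for 80 min at room temperature; remaining NADPH was read by diaphorase/resazurin fluorescence.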
TrxR1 substrate: is turned over as a substrate by rat TrxR1; purified TrxR1 substrate turnover, NADPH consumption readout; O89049; AID 588456; actives 0.01% (n = 390,000); Potency, µM (doses to about 114 µM), inactives show top-dose activity change, negative = substrate turnover; note: nearly all actives have a fitted effect of over 50% in size
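Rat TrxR1, dispensed at 90 nM, was prereduced with 400 uM NADPH (final) for 5 min at ~22 deg C, then incubated with compound 15 min before 400 uM selenite. A first-read NADPH fluorescence drop versus no-compound background flagged substrates.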
Eya2 phos inh: inhibitors of human Eya2 phosphatase activity | O00167 | recombinant Eya2, OMFP fluorescence dephosphorylation (OMFP is methylfluorescein phosphate) | Potency, µM (top dose mostly 76.9 µM), inactives show at the top dose activity, negative = inhibition, actives largely listed as inhibitors | actives 0.006% (n = 330,000)
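Eya2 (0.2 uM) preincubated 10 min at ambient with compound, then OMFP substrate added at 50 uM; 10 min reaction in 50 mM HEPES pH 7.5, 50 mM NaCl, 5 uM MgCl2, 0.05% BSA, 1 mM DTT. Fluorescence read at Ex 485/Em 525 nm.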
RGS4 inhibitor: inhibitors of human regulator of G protein signaling 4 | P49798 | Transcreener GDP fluorescence polarization, RGS4-accelerated GTP hydrolysis | Potency, µM (doses to about 114 µM), without a hit: at the highest dose activity change, negative = inhibition, actives largely listed as inhibitors | actives 0.039% (n = 390,000) | AID 504845; note: nearly all actives have a fitted effect of over 75% in size
Target sequence (P49798 whole entry, looked up): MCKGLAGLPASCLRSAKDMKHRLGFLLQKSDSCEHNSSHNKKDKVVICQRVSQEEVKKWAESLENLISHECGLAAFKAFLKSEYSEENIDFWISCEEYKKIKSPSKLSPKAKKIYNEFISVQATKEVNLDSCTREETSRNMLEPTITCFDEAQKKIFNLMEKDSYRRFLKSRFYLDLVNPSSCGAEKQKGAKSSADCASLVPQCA
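MLSMR compounds (23 nl, pin-transferred) preincubated 10 min at room temperature with a 500nM (2x) first reagent, then RGS4 at 900nM (2x) plus Transcreener GDP mix added; fluorescence polarization (620/688 nm) read before and after 90 min at 30 °C.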
The depositor's hits bear a star; ? = inconclusive; · = no result shown; [ ] = remark or other dose. Calls come from the whole dose curve; as a rule, active = well fitted curve in the direction sought with a large enough effect; inconclusive = small, poorly fitted or top-dose-only effect, or another doubt; inactive = no such curve, though single readings can be large; an effect the other way counts as inactive or inconclusive. % is set by controls: 0 for no effect and ±100 for the full control effect; potency is the fitted concentration of half-maximal effect.

SMILES	TrxR1 inh	IDH1 R132H inh	TrxR1 substrate	Eya2 phos inh	RGS4 inhibitor
CCCN=C1N/C(=C\c2ccco2)C(=O)N1c1ccccc1	-36%	2%	-14%	-27%	-28%
COc1cccc(CCc2nnc(CCC(=O)NCCc3cccc(C)n3)o2)c1	8%[57.1 µM]	-1%	1%[57.1 µM]	0%	10%
COc1ccc(C)cc1NC(=O)C1CCCN(S(=O)(=O)c2ccc3[nH]c(=O)ccc3c2)C1 (stereo unspecified)	1%	9%	-8%	-9%	-3%
C=CCSC1=N/C(=C\c2ccc3c(c2)OCO3)C(=O)S1	-5%	1%	-9%	-1%	-9%
CCOC(=O)c1ccc(-n2c(CCC(=O)O)ccc2-c2ccccc2)cc1O	50µM*	?	2%	·	-36%
CCOc1cc(-c2ccc(OC(=O)c3ccc(OC)cc3)c(OC)c2)cc(=O)c2c(C)oc(C)c12	35µM*	15%	-3%	·	?
CCC(Sc1nc2n[nH]c(C)c2c(=N)n1-c1cc(Cl)ccc1C)C(=O)N1CCOCC1 (stereo unspecified)	7%[57.1 µM]	-3%	4%[57.1 µM]	-17%	8%
COC(=O)c1cscc1S(=O)(=O)Cc1ccccc1	20µM*	0%	0%	7%	-1%
Fc1ccc(NC(=S)Nc2nccs2)cc1	7.9µM*	3%	1%	1%	?
COC(=O)/C(=C/c1c[nH]c2ccccc12)[N+](=O)[O-]	13µM*	-1%	6%	2%	-11%
COc1cccc(/C=C/c2[nH]c(=O)[nH]c(=O)c2[N+](=O)[O-])c1O	-68%	2%	-16%	-11%	-32%
Cc1c(C#N)c(NC(=O)CCl)n(Cc2ccccc2)c1C	3.5µM*	-6%	12%[57.1 µM]	?	-13%
CCOC(=O)N1CCN(c2c(NCc3ccc(F)cc3)c(=O)c2=O)CC1	13%	-2%	-1%	-7%	4%[11.4 µM]
Cc1cc(C#Cc2c(-c3ccccc3)n(C)c3ccccc23)ccc1F	35µM*	0%[38.3 µM]	14%	13%	-6%
CCOC(=O)N1CC=C2C(C#N)=C(N)C(C#N)(C#N)[C@H](c3cccs3)C2C1 (stereo partly specified)	-19%	-9%	9%[57.1 µM]	-18%	0%[11.4 µM]
O=C(Oc1ccc(N(C(=O)c2ccncc2)S(=O)(=O)c2ccc(F)cc2)cc1)c1ccncc1	35µM*	0%	?	6%	-8%
Cc1cccc(NC(=O)c2cc(-c3ccccn3)nc3ccccc23)c1C	17%[57.1 µM]	-3%	5%[57.1 µM]	1%	25%
Cc1cc2c(cc1C)N(C(=O)CCl)CC(=O)N2	·	-10%	·	·	·
CS(=O)(=O)c1ncc(Cl)c(C(=O)N(Cc2ccc(Cl)cc2)Cc2ccco2)n1	0.71µM*	0%	12%	·	?
CC(=O)N(C)c1ccc(NC(=S)NC(=O)/C=C/c2ccco2)cc1	35µM*	-5%	-4%	-5%	-41%
Cc1ccc(S(=O)(=O)CCC(=O)N2CCN(c3ccc(Cl)cc3)CC2)cc1	50µM*	14%	0%	-12%	-12%
O=C(c1ccc(Cl)cc1)N(Cc1ccco1)Cc1ccco1	-1%	17%	-8%	·	19%
CN(CC(=O)Nc1cccc(Cl)c1)S(=O)(=O)c1ccc2c(c1)n(C)c(=O)c(=O)n2C	25µM*	0%	-7%	11%	25%
Cn1nnnc1SCCCNCc1ccccc1OCc1ccccc1Cl	11%	-3%	17%[0.457 µM]	·	-15%
Cc1ccccc1CS(=O)(=O)c1nnc([C@H](Cc2ccccc2)NC(=O)OC(C)(C)C)o1	0.63µM*	-5%	0%	-3%	?
SMILES	TrxR1 inh	IDH1 R132H inh	TrxR1 substrate	Eya2 phos inh	RGS4 inhibitor
O=c1c(Cl)c(Cl)cnn1Cc1ccccc1Cl	20µM*	4%	5%	-1%	-28%
COc1ccc(CN2CCNC(=O)C2CC(=O)NC2CCCCCCC2)cc1C (stereo unspecified)	?	-12%	-1%	0%	6%
CC(C)CCn1nnnc1CN1CCN(c2ccccc2)CC1	39%[57.1 µM]	7%	13%[57.1 µM]	-5%	8%
Cc1cc(C)cc(C(=O)Nc2nnc3n2CCS3)c1	10%[57.1 µM]	-13%	-3%[57.1 µM]	·	-2%
Cc1cc(O)c(C(c2ccccc2)N2CCN(c3ccc(F)cc3)CC2)c(=O)n1Cc1ccco1 (stereo unspecified)	10µM*	-5%	-2%[57.1 µM]	·	10%
COC(=O)c1cc2c(=O)n3ccccc3nc2n(C)c1=N	·	·	·	5%	·
COc1ccccc1-c1cc(C(F)(F)F)nc(S(=O)(=O)CCCC(=O)Nc2cc(OC)c(OC)c(OC)c2)n1	22µM*	-12%	-5%	·	-28%
CC1CCCC(NC(=O)NC(=O)CCl)C1C (stereo unspecified)	7.9µM*	-10%	0%	0%	7%
C1CCC(NC(=NC2C3CC4CC(C3)CC2C4)N2CCOCC2)CC1 (stereo unspecified)	·	·	·	·	0.34µM*
COC(=O)C(CC(=O)c1ccc(Br)cc1)n1cccn1 (stereo unspecified)	8.9µM*	3%	10%	-8%	?
NC(=O)CSc1oc(-c2ccco2)nc1S(=O)(=O)c1ccccc1	40µM*	-2%	4%	4%	-23%
CCOC(=O)c1ccc2c(c1)C1C=CCC1C(C(=O)O)N2 (stereo unspecified)	·	·	·	13%	·
O=C(Nc1cnc2ccccc2c1)C1COc2ccccc2O1 (stereo unspecified)	-5%	5%	-1%	12%	4%
COc1cccc(CCc2nnc(CCC(=O)N3CCN(Cc4ccccn4)CC3)o2)c1	32µM*	-10%	6%	5%	-11%
Cn1cnc([N+](=O)[O-])c1Oc1ccccc1	45µM*	6%	0%	3%	-5%
CN(C)c1nc(C=C(C#N)C#N)c(Cl)n1-c1ccc(F)cc1	4.5µM*	5%	-9%	-7%	-40%
COc1ccc2nc(Nc3sc4c(c3C(N)=O)CCCC4)sc2c1	14µM*	0%	-8%	0%	?
CCN(CC)C(=O)CSc1nc(-c2ccc(C)cc2)nc2c1Cc1c(CO)cnc(C)c1O2	20µM*	23%	-5%	·	-11%
CCOC(=O)/C=C/C(=O)OCC(=O)Nc1cccc(Cl)c1Cl	14µM*	-13%	1%	-15%	-28%
CN(C)CCCN(C(=O)CCOc1ccccc1)c1nc2ccc(F)cc2s1	0.63µM*	5%	-3%	7%	-44%
O=C(COc1ccccc1)N/N=C/c1ccc([N+](=O)[O-])o1	50µM*	16%	-4%	-23%	-8%
CC(=O)Nc1ccccc1-c1ccccc1[N+](=O)[O-]	6%[2.29 µM]	0%	4%[2.29 µM]	·	0%
CN1CCN(C(=O)c2cnn(-c3ccccc3)c2NC(=O)c2ccccc2F)CC1	11%[57.1 µM]	6%	10%[57.1 µM]	12%	-15%[11.4 µM]
